Test results taken from PubChem BioAssay AID2314 (National Center for Advancing Translational Sciences (NCATS), 2010).
In all, about 300,000 compounds went through this assay and about 37,000 (12%) were called active. The full list was thinned out, with actives kept by preference. Values without a mark were called inactive. No stated cut-off is given here; in the data, active means max response mostly above about 13% (no sharp cut-off); inactive means mostly below about 14%.

Test: Cycloheximide Counterscreen for Small Molecule Inhibitors of Shiga Toxin; further: read at 38.3 µM for the half of the compounds with a filed dose; 0% is about no effect
Details: cell reporter, cycloheximide protein synthesis inhibition counterscreen; active compounds read high

SMILES | max response
O=C(Cc1ccccn1)c1ccc(O)cc1O | -6.13%
COc1cccc(N(CC(=O)N2CCc3ccccc3C2)S(C)(=O)=O)c1 | -1.63%
Cc1ccc2c(c1)c1ncnc(N3CCc4ccccc4C3)c1n2C | 42.1% (active)
COc1cc(NC(=O)C2=CC(c3ccco3)=NS(=O)(=O)N2C)cc(OC)c1OC | 2.06%
Cc1ccc(S(=O)(=O)c2nc(NCCCn3ccnc3)sc2Cl)cc1 | -2.37%
COc1ccc(NS(=O)(=O)c2ccc(N3CCN(CCO)CC3)c([N+](=O)[O-])c2)cc1 | 1.31%
Cc1cccc(C)c1N1C(=O)CN(Cc2ccccc2)C1=S | -2.32%
CCCCc1ccc(NC(=S)NCCCN2CCOCC2)cc1 | 12%
COc1cc2cc(C(=O)N/N=C/c3cccc(OC)c3OC)[nH]c2cc1OC | 0.0255%
Nc1c(-c2cccc(Cl)c2)cnn1-c1cccc([N+](=O)[O-])c1 | 17.2% (active)
O=C(N/N=C/c1cccc(OCc2ccccc2)c1)c1ccc(Br)o1 | 47.1% (active)
CC1(C)SC2C(NC(=O)COc3ccccc3)C(=O)N2C1C(=O)O (centres undefined) | -0.647%
CC1CCN(CCC(=O)Nc2ccccc2)CC1 | 1.18%
O=C1c2cccc3cccc(c23)C(=O)N1c1cccc(O)c1 | -2.33%
O=C(Nc1ccc(F)c([N+](=O)[O-])c1)C1CC(=O)N(Cc2ccccc2)C1 (centres undefined) | -3.3%
O=S(=O)(NCCc1ccc(Cl)cc1)c1cccs1 | 7.85%
C=CCn1c(SCCOc2ccc(OC)cc2)nnc1C(NC(=O)c1ccc(OC)cc1)C(C)C (centres undefined) | -2.43%
O=C(NCc1ccncc1)C1CCCN(S(=O)(=O)c2ccc(Br)cc2)C1 (centres undefined) | 1.08%
O=C(Nc1ccc(Oc2ccccc2)cc1)c1ccco1 | 37.5% (active)
COCC1CCN(C(=O)c2ccc3oc(Cc4ccccc4)nc3c2)C1 (centres undefined) | 39.1% (active)

SMILES | max response
O=S(=O)(c1ccc(Br)c2ccccc12)N1CCOCC1 | -2.9%
Cn1c(CNC(=O)c2ccccc2F)nnc1SCc1ccc(F)cc1 | 6.96%
Cc1nn(-c2ccccc2)c(-n2cccc2)c1C(=O)O | -4.68%
CCc1ccc(C(=O)NN=C2CCCCCC2)s1 | 33% (active)
CCNS(=O)(=O)c1ccc(CCC(=O)N2CCN(c3cc(Cl)ccc3C)CC2)cc1 | -1.74%
COCc1cc(=O)[nH]c(SC)n1 | -3.39%
O=C(CSc1n[nH]c(-c2cccnc2)n1)Nc1ccc(Cl)cc1 | 1.65%
Cc1cc2c(=O)n(CC(=O)NCC(=O)Nc3ccc(C(C)C)cc3)cnc2s1 | -5.28%
NC(=O)Cn1cc(/C=N\NS(=O)(=O)c2ccccc2)c2ccccc21 | -1.04%
CC(=O)Nc1nc(N(C)C)nc(N(C)C)n1 | 26.5% (active)
Cc1ccc(S(=O)(=O)N(CC(=O)N2CCc3ccccc3C2)c2cccc(Cl)c2)cc1 | -3.56%
COc1ccc(NC(=O)c2ccc(OC)cc2)cc1 | 45.1% (active)
COc1ccc(-c2csc(N3CCN(Cc4ccc5c(c4)OCO5)CC3)n2)cc1 | -4.44%
CCCOC1CCCN(C(=O)c2cc(COc3cncc(Cl)c3)on2)C1 (centres undefined) | 40.2% (active)
COc1cccc(NC(=O)c2ccccc2N(Cc2ccccc2)S(C)(=O)=O)c1 | 1.56%
Fc1ccccc1CCNc1nnnn1-c1ccccc1 | 0.858%
COc1ccccc1-c1nnc(SCC(=O)Nc2ccccc2)o1 | 11.4% (active)
NC(=O)C1CCCN(CC(=O)N2CCN(c3ccccc3)CC2)C1 (centres undefined) | -4.9%
C=CCn1c(SCc2ccccc2)nc2c1c(=O)[nH]c(=O)n2C | -1.99%
N#Cc1ccc(CSc2nnc3ccccn23)cc1 | 5.39%

SMILES | max response
COc1ccc(C(=O)N(C)CC(O)c2ccccc2)cc1OC1CCN(C(C)=O)CC1 (centres undefined) | 3.8%
O=C(O)COc1ccc(-c2nccc(-c3cccs3)n2)cc1 | -3.38%
CC(=O)Nc1ccc(NC(=O)C(C)OC(=O)c2ccccc2C(=O)c2ccc(Cl)c([N+](=O)[O-])c2)cc1 (centres undefined) | 8.13%
COC(=O)c1ccc(CSc2nncn2N)cc1 | 2.72%
COc1ccc(CCNC(=O)C(=O)NCc2ccccc2C)cc1OC | -2.75%
O=C(c1ccco1)N1CCN=C1SCc1cccc(Cl)c1 | -6.49%
Cn1ncc(Br)c1C(=O)NC1CCCC1 | -6.23%
Cc1cccc2c1N(CCOc1ccccc1)C(=O)C2=O | 8.28%
O=C(CCc1ccccc1)NNC(=O)c1ccc(Br)cc1 | 5.92%
Brc1ccc(-c2nn[nH]n2)cc1 | 9.02%
O=C(Nc1ccc(S(=O)(=O)N2CCCCC2)cc1)c1cnccn1 | -3.02%
O=C(Nn1c(-c2ccccc2)nc2ccccc2c1=O)c1ccc([N+](=O)[O-])cc1 | 1.01%
O=S(=O)(NCCc1ccncc1)c1ccccc1 | -2.7%
Cc1ccn2c(c1)nc(=O)c1cc(S(=O)(=O)N3CCC(C)CC3)ccc12 | -3.62%
CCc1cc2c(=O)n(-c3ccccc3)c(SCC(=O)O)nc2s1 | -0.568%
O=C(CN1C2=NCCN2c2ccccc21)c1cccs1 | 4.8%
Cc1ccc(-c2cn3cc([N+](=O)[O-])ccc3n2)cc1 | 92.8% (active)
O=C1CC(c2cccc(Cl)c2)CC(O)=C1C=Nc1ccccc1 (centres undefined) | -1.34%
C=CCN1C(=O)C2(OCCCO2)c2cccc(Cl)c21 | 1.84%
